From PubChem BioAssay (NCATS) come the findings set out here.

Assay [1] has as its system Zika virus NS2B-NS3 protease (unlinked). The assay is described as follows: Optimization of GU AMC qHTS for Zika virus inhibitors: Unlinked NS2B-NS3 protease assay (AID 1347151). Note: nearly all actives have a fitted effect of over 80% in size. Note: potency is the fitted concentration of half-maximal effect. Put shortly: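 Noncovalent NS2B hydrophilic domain–NS3 protease complex (25 nM final) in 10 mM Tris-HCl pH 8.0, 0.01% Tween 20; AMC substrate, room temperature 15 min (~20% conversion); fluorescence change normalized, 4-parameter Hill fit.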
Background: In qHTS, concentration-response curves come from the screen itself.

Assay [2] has as its system Zika virus NS2B-NS3 protease. The assay is described as follows: Primary screen GU AMC qHTS for Zika virus inhibitors (AID 1347154). Note: nearly all actives have a fitted effect of over 70% in size. Put shortly:
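Unlinked Zika NS2B hydrophilic domain–NS3 protease complex at 25 nM in 10 mM Tris-HCl pH 8.0, 0.01% Tween 20, with an AMC peptide substrate. Fluorescence change (340/450 nm) over 15 min at room temperature, normalized to controls, fitted to 4-parameter Hill.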

Assay [3] addresses Lysine-specific demethylase 5B (Homo sapiens) (UniProt Q9UGL1). The experiment in a line: Optimization screen for KDM5B Histone Demethylases FDH coupled qHTS against the LOPAC library (AID 1347166). Put shortly: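 KDM5BDeltaAP (200nM final) preincubated 10 min with compound, then 12.5uM H3K4Me3, 25uM a-ketoglutarate, ascorbate, Fe(II), NAD+ and FDH added; 50mM HEPES pH 7.5, 0.01% Tween-20. NADH fluorescence (340/450 nm) change over 30 min, room temperature.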

Assay [4] has as its target N-terminal Xaa-Pro-Lys N-methyltransferase 1 (Homo sapiens) (UniProt Q9BV86). The assay is described as follows: qHTS Assay for Inhibitors of N-terminal methyltransferase 1 (NTMT1): LOPAC validation of the NTMT1 SAHH-coupled ThioGlo3 Assay (AID 1347143).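 Note: SAH from peptide methylation measured as thiol fluorescence via SAHH coupling and ThioGlo3; nearly all actives have a fitted effect of over 70% in size.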 Put shortly:
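Recombinant human NTMT1 (125nM) was pre-incubated 1 min at room temperature with compounds over a concentration range, then a mix of 100uM SAM, 10uM SAHH and 15uM ThioGlo3 (concentrations in added reagent) was added. ThioGlo3 fluorescence (ex 340/em 450nm) after 30 min was normalized to the initial reading.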

Assay [5] concerns Zika virus NS2B-NS3 protease (unlinked complex). The experiment in a line: Primary screen GU Rhodamine qHTS for Zika virus inhibitors: Unlinked NS2B-NS3 protease assay (AID 1347159). Note: nearly all actives have a fitted effect of over 60% in size. Note: potency is the fitted concentration of half-maximal effect. The gist of the method: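 Percent inhibition derives from the 15-min fluorescence change (ex 480, em 540 nm), normalized to no-enzyme and no-inhibitor wells. Reactions contained 25 nM NS2B-NS3 complex and 1.5 microM substrate in 10 mM Tris-HCl pH 8.0.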

Assay [6] concerns Zika virus NS2B-NS3 protease (linked construct). The assay is described as follows: Primary screen NINDS Rhodamine qHTS for Zika virus inhibitors (AID 1347160). Note: nearly all actives have a fitted effect of over 55% in size. Note: potency is the fitted concentration of half-maximal effect. The gist of the method:
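In 10 mM Tris-HCl pH 8.0 containing 0.01% Tween 20, linked NS2B-NS3 protease (25 nM final) is exposed to test compounds for 15 min. Cleavage of 1.5 microM Rhodamine110 substrate is tracked by fluorescence over 15 min.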

Assay [7] in a line: ZIKV-mCherry secondary qHTS for Zika virus inhibitors (AID 1347158). Note: top concentration of the series differs between compounds. The gist of the method: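 Vero cells, 5,000/well, plated overnight at 37 °C, then compound added and infected with recombinant ZIKV-mCherry at MOI 1 for 48-72 h. PFA-fixed, Hoechst nuclear stain, high-content imaging; cells with mCherry intensity above 450 RFU scored infected, reported as percent infection.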

In assay [8] the test system is Zika virus NS2B-NS3 protease (linked). The experiment in a line: 384 well plate NINDS AMC confirmatory qHTS for Zika virus inhibitors (AID 1347163). Note: potency is the fitted concentration of half-maximal effect; nearly all actives have a fitted effect of over 50% in size. The conditions noted are these: Recombinant NS2B-NS3 protease, Ac-VKTGKR-AMC fluorescence. The gist of the method: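 Linked protease 5/30/60 nM final; cpds up to 1 mM final, ~15 min preinc. Substrate Ac-VKTGKR-AMC 30 microM final. RT, dark, 25 min; FI ex 355/em 460; normalized to no-enzyme/no-inhibitor ctrls.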

The nature of assay [9]: Confirmatory screen GU Rhodamine qHTS for Zika virus inhibitors qHTS (AID 1347157). Note: potency is the fitted concentration of half-maximal effect; nearly all actives have a fitted effect of over 70% in size. Put shortly: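 Noncovalent NS2B hydrophilic domain/NS3 protease complex (25 nM final) in 10 mM Tris-HCl pH 8.0, 0.01% Tween 20, preincubated 15 min with compounds (up to 114 microM), then 1.5 microM Rhodamine110 substrate. Fluorescence change over 15 min fitted to 4-parameter Hill.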
Assay [10] can be described thus: Confirmatory screen NINDS Rhodamine qHTS for Zika virus inhibitors (AID 1347161). Note: potency is the fitted concentration of half-maximal effect; nearly all actives have a fitted effect of over 60% in size. The gist of the method: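 Percent inhibition, normalized to uninhibited and enzyme-free controls, is fitted to a 4-parameter Hill equation. Fluorescence change comes from a 15-min cleavage of 1.5 microM bis-peptide Rhodamine110 substrate by 25 nM linked NS2B-NS3 at room temperature.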

Records with an inconclusive call do not appear. Activity calls are given as the source filed them. Calls come from the whole dose curve; as a rule, active = well fitted curve in the direction sought with a large enough effect; inconclusive = small, poorly fitted or top-dose-only effect, or another doubt; inactive = no such curve, though single readings can be large; an effect the other way counts as inactive or inconclusive.

Lysine-specific demethylase 5B (Homo sapiens), sequence (Q9UGL1 whole entry, looked up): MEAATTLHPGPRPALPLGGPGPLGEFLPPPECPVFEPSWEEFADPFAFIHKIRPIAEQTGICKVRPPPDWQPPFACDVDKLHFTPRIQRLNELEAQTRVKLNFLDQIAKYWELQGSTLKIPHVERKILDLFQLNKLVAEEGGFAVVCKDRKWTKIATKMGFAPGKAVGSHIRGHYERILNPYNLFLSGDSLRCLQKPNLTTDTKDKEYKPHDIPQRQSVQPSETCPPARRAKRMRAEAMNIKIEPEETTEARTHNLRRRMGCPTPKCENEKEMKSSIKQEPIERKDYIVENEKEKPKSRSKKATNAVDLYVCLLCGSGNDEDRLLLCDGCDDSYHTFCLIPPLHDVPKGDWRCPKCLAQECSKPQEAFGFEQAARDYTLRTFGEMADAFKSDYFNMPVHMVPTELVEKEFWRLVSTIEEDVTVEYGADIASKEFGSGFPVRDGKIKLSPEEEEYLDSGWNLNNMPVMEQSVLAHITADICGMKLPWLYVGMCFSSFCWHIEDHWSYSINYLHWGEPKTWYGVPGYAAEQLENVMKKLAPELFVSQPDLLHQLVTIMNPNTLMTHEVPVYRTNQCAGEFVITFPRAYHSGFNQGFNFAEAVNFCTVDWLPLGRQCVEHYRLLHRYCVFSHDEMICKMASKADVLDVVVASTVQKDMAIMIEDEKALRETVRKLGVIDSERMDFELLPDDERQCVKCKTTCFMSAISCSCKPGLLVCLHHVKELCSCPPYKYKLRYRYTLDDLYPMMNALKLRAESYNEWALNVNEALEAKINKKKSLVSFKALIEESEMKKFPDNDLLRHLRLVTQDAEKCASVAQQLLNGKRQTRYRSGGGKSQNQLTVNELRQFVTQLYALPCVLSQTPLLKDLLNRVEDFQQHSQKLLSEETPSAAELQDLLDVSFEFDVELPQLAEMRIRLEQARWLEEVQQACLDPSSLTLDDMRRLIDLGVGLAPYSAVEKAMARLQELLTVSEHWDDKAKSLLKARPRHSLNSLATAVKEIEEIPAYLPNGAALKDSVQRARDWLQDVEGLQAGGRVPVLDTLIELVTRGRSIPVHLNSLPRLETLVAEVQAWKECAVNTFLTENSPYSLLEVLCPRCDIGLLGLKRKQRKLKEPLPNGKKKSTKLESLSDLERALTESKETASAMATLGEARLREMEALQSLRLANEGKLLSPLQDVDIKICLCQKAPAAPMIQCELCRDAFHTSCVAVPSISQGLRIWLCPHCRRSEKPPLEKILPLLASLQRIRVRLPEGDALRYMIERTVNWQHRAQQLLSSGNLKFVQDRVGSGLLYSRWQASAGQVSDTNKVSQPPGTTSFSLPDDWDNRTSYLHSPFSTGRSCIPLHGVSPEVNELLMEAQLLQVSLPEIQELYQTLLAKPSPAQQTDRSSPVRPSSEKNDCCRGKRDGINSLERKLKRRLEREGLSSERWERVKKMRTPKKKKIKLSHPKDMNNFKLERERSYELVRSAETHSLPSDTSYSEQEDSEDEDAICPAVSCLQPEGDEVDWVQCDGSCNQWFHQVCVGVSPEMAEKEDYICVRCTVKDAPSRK
N-terminal Xaa-Pro-Lys N-methyltransferase 1 (Homo sapiens), sequence (Q9BV86 whole entry, looked up): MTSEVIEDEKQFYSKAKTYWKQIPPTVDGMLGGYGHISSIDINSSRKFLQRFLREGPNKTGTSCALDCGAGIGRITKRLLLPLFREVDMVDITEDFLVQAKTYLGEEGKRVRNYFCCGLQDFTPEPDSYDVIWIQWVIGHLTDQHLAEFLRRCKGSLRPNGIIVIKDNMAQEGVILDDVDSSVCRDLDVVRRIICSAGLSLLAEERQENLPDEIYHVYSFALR

Take `CCN(CC)C(=O)c1ccc(O)c(OC)c1`: the Potency result in [1] and in assay [2] was “inactive” in each case. Further, the molecule was called inactive in assay [3].
In the case of `CC(C)NCC(O)COc1cccc2[nH]ccc12` (centres undefined), the Potency entry in assay [4], in assay [1], in [5] and in assay [6] was “inactive” in each case. The call in [3] was inactive.
With `NS(=O)(=O)c1ccc(NC2=CC(=O)c3ccccc3C2=O)cc1`, in assay [2], the Potency result was “inactive”.
The same measure, in the same setting: with `N#C[C@H]1C[C@H]2C[C@@H]2N1C(=O)[C@@H](N)C12CC3CC(CC(O)(C3)C1)C2` the entry was “inactive”.
With `O=c1cc(-c2ccccc2)oc2cc(O)c(O)c(O)c12`, the Potency was 2.71 µM (active) in assay [1], 17.5 µM (active) in assay [6] and 141 µM (active) in assay [8]. The molecule was classed as inactive in assay [7].
Consider `COC(=O)C1=CO[C@@H](O)[C@@H]2C(CO)=CC[C@@H]12`, for which the Potency result in assay [2] is “inactive”.
Take `CCCCCN(C)CCC(O)(P(=O)(O)O)P(=O)(O)O`: the Potency result in assay [2] is “inactive”. For the same molecule, the molecule was classed as inactive in assay [3].
`O=C(O)C(O)Cc1ccc(O)c(O)c1` (centres undefined): the Potency in [6] is 3.49 µM (active).
Regarding `O=C(O)c1cc(-c2ccccc2)nc2ccccc12`, in assay [5], the Potency result was “inactive”.
`CCn1c(C(=O)N(C2CC2)C2CC2)cc2c3c(ncn3C)c(Nc3cc(C)n(C)n3)nc21`: the Potency result in [5] and in assay [6] was “inactive” each time.
As for `CN(C[C@@H]1COCCO1)S(=O)(=O)Nc1ccc2ccc3ncc(-c4cnn(C)c4)cc3c(=O)c2c1`, the Potency result in assay [2], in assay [5] and in [6] was “inactive” throughout.
In the case of `COc1ccc(C2CC(c3ccccc3)=NN2c2ccc(S(N)(=O)=O)cc2)cc1` (centres undefined), the Potency result in [2], in assay [5] and in [6] was “inactive” throughout.
On to `CC(C)(C)NC(=O)Nc1cccc(Nc2ncc(F)c(NC(C)(C)CO)n2)c1`, for which the Potency entry in assay [2], in assay [5] and in assay [6] was “inactive” in each case.
Consider `CS(=O)(=O)N(Cc1ccco1)CC(O)Cn1c2ccccc2c2ccccc21` (centres undefined), for which the Potency entry in assay [5] and in [6] was “inactive” throughout.
Consider `COc1cc(N2CCC(N3CCN(C)CC3)CC2)ccc1Nc1ncnc(Nc2ccccc2S(=O)(=O)C(C)C)n1`, for which the Potency entry in [2], in assay [5] and in [6] was “inactive” in each case.
As for `Cc1ccc(Nc2cc(-c3cccc(N4C(=O)c5ccccc5C4=O)c3)ncn2)cc1NS(C)(=O)=O`, in [5], the Potency was 50.1 µM (active). Also, in assay [6], the Potency result is “inactive”.
For `Cc1cccc(Nc2nc(-c3ccncc3)cs2)c1`, the Potency entry in assay [2], in [5] and in [6] was “inactive” each time.
As to `O=C(NC1CCOCC1)c1ccc(-c2cc(-c3cn[nH]c3-c3ccccn3)ccn2)cc1`, the Potency result in assay [2], in assay [5] and in assay [6] was “inactive” each time.
For `CC(C)[C@H](CO)Nc1nc(Nc2ccc(C(=O)O)c(Cl)c2)c2ncn(C(C)C)c2n1`, the Potency result in [5] and in assay [6] was “inactive” each time.
As for `CC(C)(C)OC(=O)N[C@H]1CCCCCC=C[C@@H]2C[C@@]2(C(=O)NS(=O)(=O)C2CC2)NC(=O)[C@@H]2C[C@@H](OC(=O)N3Cc4cccc(F)c4C3)CN2C1=O`, the Potency in [9] is 49.4 µM (active); in [5], 35.5 µM (active); in [10], 49.4 µM (active). The Potency entry in assay [6] is “inactive”.
